Reference: PubChem BioAssay (EPA / NIEHS)
“And” between values parts separate entries of the source, which are not always exact repeats. Identical values can stand only once. Where a structure was tested more than once in an assay, its records may differ in their call. The source made the active and inactive calls. How the source made its calls: active means hit-call score of the fitted dose curve at least 0.9, where 1 is the maximum; inactive means score below 0.9.

Legend:
[1] = APR_HepG2_CellCycleArrest_1hr: Apredica 1-hour HepG2 Assay for Cell Cycle Arrest (AID 2282666); conditions: high-content imaging, actives raise or lower the signal
How it was run: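 Cell cycle arrest scored from nuclear DNA content (Hoechst 33342) using high-content imaging of fixed HepG2 cells after 1 h treatment across 0.39–200 uM, in duplicate. Gain or loss fitted relative to 0.5% DMSO.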

[2] = APR_HepG2_MicrotubuleCSK_1hr: Apredica 1-hour HepG2 Assay for Microtubule CSK Stabilty (AID 2282669); conditions: HepG2 microtubule cytoskeleton imaging, actives raise or lower the signal
How it was run: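 Alpha-tubulin immunofluorescence, imaged by automated high-content microscopy with Hoechst nuclear segmentation, measured cytoskeletal change after 1 h dosing of HepG2 at 0.39–200 uM in 0.5% DMSO. Activity fitted in both directions relative to DMSO.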

[3] = APR_HepG2_NuclearSize_1hr: Apredica 1-hour HepG2 Assay for Nuclear Size (AID 2282670); conditions: high-content imaging, actives raise or lower the signal
How it was run: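 Nuclear size measured by high-content imaging of Hoechst 33342 nuclear stain after formaldehyde fixation; human HepG2 line exposed 1 hr to compounds at 0.39–200 uM in 0.5% DMSO, with bidirectional curve fitting relative to DMSO.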

[4] = APR_HepG2_CellCycleArrest_24hr: Apredica 24-hour HepG2 Assay for Cell Cycle Arrest (AID 2282905); conditions: imaging, actives raise or lower the signal;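 further: cell cycle arrest scored as ratio of 2N to 4N nuclear DNA content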
How it was run: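 Readout: Hoechst 33342 nuclear DNA content by high-content fluorescent imaging, six images/well, 20x. Human HepG2 liver cells, 24 hr compound exposure, 0.39–200 uM, final DMSO 0.5% v/v. Gain or loss fitted relative to DMSO baseline.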

[5] = APR_HepG2_StressKinase_1hr: Apredica 1-hour HepG2 Assay for Stress Kinase (AID 2282906); conditions: HepG2 stress kinase (phospho-c-Jun) imaging, actives raise or lower the signal
How it was run: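 High-content imaging of phospho-c-Jun immunostaining (with Hoechst nuclear identification) after a 1 h exposure of HepG2 cells to 10 concentrations from 0.39 to 200 uM, final DMSO 0.5%. Fitted bidirectionally against DMSO.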

[6] = APR_HepG2_NuclearSize_24hr: Apredica 24-hour HepG2 Assay for Nuclear Size (AID 2282907); conditions: high-content imaging, actives raise or lower the signal
How it was run: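 Read-out: nuclear diameter from Hoechst 33342 (2 ug/mL) imaging of fixed HepG2 cells, 20x, six fields/well. Compounds ran at 0.39–200 uM for 24 hr, 0.5% DMSO final. Gain or loss was fitted bidirectionally relative to the DMSO baseline.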

[7] = APR_HepG2_CellLoss_24hr: Apredica 24-hour HepG2 Assay for Cell Loss (AID 2282908); conditions: high-content imaging;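 on AC50: fit in both directions so a hit may be cell loss or gain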
How it was run: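 Read-out: Hoechst 33342-stained nuclei counted by automated fluorescence imaging after formaldehyde fixation and Triton permeabilization. Ten concentrations, 0.39 to 200 uM, duplicate wells, 0.5% DMSO final. Gain or loss of signal fitted relative to DMSO baseline.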

[8] = APR_HepG2_MicrotubuleCSK_24hr: Apredica 24-hour HepG2 Assay for Microtubule CSK Stabilty (AID 2282909); conditions: HepG2 microtubule cytoskeleton imaging, actives raise or lower the signal
How it was run: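 Read-out: alpha-tubulin immunofluorescence intensity by automated high-content imaging of fixed HepG2 cells after 24 h compound treatment. Ten concentrations, 0.39 to 200 uM, in duplicate; DMSO 0.5% v/v. Taxol positive control; DMSO-normalized bidirectional curve fitting.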

[9] = APR_HepG2_MitoticArrest_24hr: Apredica 24-hour HepG2 Assay for Mitotic Arrest (AID 2282910); conditions: high-content imaging, actives raise or lower the signal
How it was run: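 High-content imaging of fixed HepG2 cells labeled with Hoechst 33342 and anti-phospho-histone H3, after 24 h treatment. Ten concentrations 0.39 to 200 uM in duplicate, final DMSO 0.5%; changes fitted both directions relative to DMSO.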

[10] = APR_HepG2_MitoMembPot_24hr: Apredica 24-hour HepG2 Assay for Mitochondrial Membrane Potential (AID 2282911); conditions: imaging, actives raise or lower the signal
How it was run: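 HepG2 cells exposed 24 h to 0.39–200 uM compounds in duplicate, 0.5% v/v DMSO final. MitoTracker Red CMXRos 250 nM loaded 30 min before formaldehyde fixation; high-content imaging at 20x, bidirectional fit versus DMSO.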

[11] = APR_HepG2_MitoMass_24hr: Apredica 24-hour HepG2 Assay for Mitochondrial Mass (AID 2282912); conditions: high-content imaging, actives raise or lower the signal
How it was run: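 HepG2, 24 hr dosing, 10 concentrations 0.39–200 uM in duplicate, DMSO 0.5% final. MitoTracker Red CMXRos 250 nM, 30 min pre-fix; 3.7% formaldehyde fix. Imaging-based fluorescence intensity; gain/loss fit vs DMSO baseline.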

[12] = APR_HepG2_p53Act_24hr: Apredica 24-hour HepG2 Assay for p53 Activation (AID 2282913); conditions: high-content imaging, actives raise or lower the signal;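 further: p53 protein immunofluorescence averaged per cell in HepG2 with Hoechst nuclei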
How it was run: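 HepG2 cells exposed 24 h to compounds at 0.39–200 uM in duplicate, 0.5% v/v DMSO final; fixed, permeabilized, stained with anti-p53 antibody and Hoechst 33342; fluorescence imaging; bidirectional curve fit versus DMSO.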

[13] = APR_HepG2_CellCycleArrest_72hr: Apredica 72-hour HepG2 Assay for Cell Cycle Arrest (AID 2282914); conditions: high-content imaging, actives raise or lower the signal
How it was run: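 HepG2 cells exposed 72 h in duplicate to 0.39–200 uM compound, 0.5% DMSO final. Formaldehyde-fixed, Hoechst 33342-stained nuclei imaged at 20x, six fields per well; DNA content per valid cell quantified by cell-cycle image analysis, bidirectional fit versus DMSO.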

[14] = APR_HepG2_MitoMass_1hr: Apredica 1-hour HepG2 Assay for Mitochondrial Mass (AID 2282674); conditions: high-content imaging, actives raise or lower the signal
How it was run: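 Mitochondrial mass is taken from MitoTracker Red CMXRos (250 nM, 30 min, pre-fixation) fluorescence imaged at 20x in HepG2 cells. Exposure lasted 1 hr across ten concentrations, 0.39 to 200 uM, 0.5% DMSO; DMSO baseline, bidirectional fitting.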

[15] = APR_HepG2_MitoMembPot_1hr: Apredica 1-hour HepG2 Assay for Mitochondrial Membrane Potential (AID 2282675); conditions: imaging, actives raise or lower the signal
How it was run: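 Mitochondrial membrane potential read as MitoTracker Red CMXRos intensity by automated imaging of fixed HepG2 cells. Dye at 250 nM for 30 min pre-fixation; compounds 0.39 to 200 uM for 1 hour, duplicate wells, 0.5% DMSO.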

[16] = APR_HepG2_MitoticArrest_1hr: Apredica 1-hour HepG2 Assay for Mitotic Arrest (AID 2282672); conditions: high-content imaging, actives raise or lower the signal
How it was run: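 Ten-point concentration series (0.39 to 200 uM, duplicates, 0.5% v/v DMSO) applied to human HepG2 liver cells for 1 hr. High-content imaging of phospho-histone H3 and Hoechst-stained nuclei after fixation and permeabilization; DMSO-normalised bidirectional fit.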

[17] = APR_HepG2_P-H2AX_1hr: Apredica 1-hour HepG2 Assay for H2AX Phosphorylation (AID 2282673); conditions: high-content imaging, actives raise or lower the signal
How it was run: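 Phospho-H2A.x immunofluorescence (1:200, FITC secondary) plus Hoechst nuclear stain, quantified by high-content imaging in HepG2 after 1 hr compound exposure. Ten concentrations, 0.39 to 200 uM, in duplicate with 0.5% DMSO; fit both directions against DMSO.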

Measured: AC50

O=S(=O)(O)C(F)(F)C(F)(F)C(F)(F)C(F)(F)C(F)(F)C(F)(F)C(F)(F)C(F)(F)F
active: [6] 63.8 µM | [7] 122 µM [middle of 5 runs] | [8] 113 µM | [9] 106 µM [middle of 5 runs] | [11] 116 µM [middle of 4 runs] | [12] 111 µM [middle of 4 runs]
inactive: [1] | [2] | [3] | [4] | [5] | [6] | [8] | [10] | [11] | [12] | [13]

CC(C)N(C(=O)COc1nnc(C(F)(F)F)s1)c1ccc(F)cc1
active: [7] 115 µM | [8] 99.5 µM
not listed: [3] | [14] | [15] | [16] | [17]
inactive: all other assays above

O=C(O)COc1ccc(Cl)cc1Cl
not listed: [3] | [14] | [15] | [16] | [17]
inactive: all other assays above

CC(C)(C)C(O)/C(=C\c1ccc(Cl)cc1Cl)n1cncn1 (centres undefined)
not listed: [3] | [15] | [16] | [17]
inactive: all other assays above

CCC(C)(C)C(=O)OC1=C(c2ccc(Cl)cc2Cl)C(=O)OC12CCCCC2
active: [4] 60.2 µM | [7] 137 µM | [8] 100 µM
not listed: [16] | [17]
inactive: all other assays above

CC1(C)C(C=C(Cl)Cl)C1C(=O)OC(C#N)c1ccc(F)c(Oc2ccccc2)c1 (centres undefined)
not listed: [3] | [14] | [15] | [17]
inactive: all other assays above

O=C(O)CCCOc1ccc(Cl)cc1Cl
not listed: [3] | [14] | [15] | [16] | [17]
inactive: all other assays above

COC(=O)c1ccccc1CS(=O)(=O)NC(=O)Nc1nc(OC)cc(OC)n1
not listed: [3] | [14] | [15] | [17]
inactive: all other assays above

COC(=O)c1ccccc1S(=O)(=O)NC(=O)Nc1nc(C)nc(OC)n1
not listed: [3] | [14] | [15] | [16] | [17]
inactive: all other assays above

CCOc1nc(NC)nc(NC(=O)NS(=O)(=O)c2ccccc2C(=O)OC)n1
not listed: [3] | [15] | [16] | [17]
inactive: all other assays above

CN1CSC(=S)N(C)C1
active: [5] 40.9 µM | [7] 16.8 µM | [9] 27 µM | [13] 6.04 µM
not listed: [3] | [14] | [15] | [16] | [17]
inactive: all other assays above

Oc1cc(Cl)ccc1Oc1ccc(Cl)cc1Cl
inactive: [2] | [15] | [4] | [5] | [6] | [8] | [9] | [10] | [11] | [12] | [13]
active: [1] 118 µM | [17] 99.8 µM | [4] 9.18 µM and 20.4 µM | [6] 63.9 µM | [7] 90.7 µM and 70.9 µM and 12.8 µM | [8] 98.5 µM and 33.3 µM | [9] 61.6 µM and 63.6 µM | [10] 97.9 µM and 4.39 µM | [11] 177 µM and 59 µM | [12] 28.4 µM | [13] 18.9 µM and 11.6 µM

CCOCN(C(=O)CCl)c1c(C)cccc1CC
active: [4] 30.6 µM | [6] 33.4 µM | [7] 30.5 µM | [8] 99.6 µM | [9] 17.9 µM | [10] 50.7 µM | [11] 65.1 µM | [12] 31.9 µM | [13] 29.4 µM
inactive: [1] | [2] | [16] | [5]
